Measured values taken from publication PMC5700166.

Target: T1, GST-Nv-NF-kB (Ser allele) (Nematostella vectensis, UniProt A7UNT2 2-411)
T1 sequence: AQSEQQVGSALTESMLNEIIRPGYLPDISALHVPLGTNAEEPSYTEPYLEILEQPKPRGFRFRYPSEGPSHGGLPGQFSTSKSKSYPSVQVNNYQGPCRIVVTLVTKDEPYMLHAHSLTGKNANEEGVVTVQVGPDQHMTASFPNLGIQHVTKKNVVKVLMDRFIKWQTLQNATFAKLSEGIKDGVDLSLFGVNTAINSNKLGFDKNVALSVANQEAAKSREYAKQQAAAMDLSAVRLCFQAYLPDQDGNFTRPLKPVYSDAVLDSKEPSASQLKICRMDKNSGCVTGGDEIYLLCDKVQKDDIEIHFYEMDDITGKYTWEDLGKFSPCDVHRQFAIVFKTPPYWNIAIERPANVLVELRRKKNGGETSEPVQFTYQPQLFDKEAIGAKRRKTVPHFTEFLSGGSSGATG
Assay: protein-binding microarray (PBM); PBM: ~300 nM protein, 6 mM HEPES pH 7.8, 80 mM KCl, 0.5 mM EDTA, 0.5 mM EGTA, 6% glycerol, 35 ng/ul poly-dIdC, 1% milk, 1 h, room temperature; Ap Aiptasia and Nv Nematostella (sea anemones) / Co Capsaspora / Aq Amphimedon (sponge) / Dm Drosophila / Hu human; RHD is the Rel homology domain; high values mean tight binding
Conditions: dsDNA, one strand shown

Sequence | binding signal [z-score]
CCGATTAACATCAGGGGGGAGACTGATGTTAATCGGGTCTTGATTCGCTTGACGCTGCTG | 5.69
CCGATTAACATCACTTTGGGAAATGATGTTAATCGGGTCTTGATTCGCTTGACGCTGCTG | 1.89
CCGATTAACATCATTTTACCTTGTGATGTTAATCGGGTCTTGATTCGCTTGACGCTGCTG | 3.39
CCGATTAACATCACGGAATTCCCTGATGTTAATCGGGTCTTGATTCGCTTGACGCTGCTG | 6.06
CCGATTAACATCACATATCCCCCTGATGTTAATCGGGTCTTGATTCGCTTGACGCTGCTG | 6.2
CCGATTAACATCAAGGGGGGGGGTGATGTTAATCGGGTCTTGATTCGCTTGACGCTGCTG | 4.84
CCGATTAACATCACAAATACCCCTGATGTTAATCGGGTCTTGATTCGCTTGACGCTGCTG | 4.74
CCGATTAACATCAAAAGCCCCCTTGATGTTAATCGGGTCTTGATTCGCTTGACGCTGCTG | 5.65
CCGATTAACATCAGGGAAATTAATGATGTTAATCGGGTCTTGATTCGCTTGACGCTGCTG | 6.52
CCGATTAACATCAGGGGGAGTACTGATGTTAATCGGGTCTTGATTCGCTTGACGCTGCTG | 5.81
CCGATTAACATCAGGGGGTGGAATGATGTTAATCGGGTCTTGATTCGCTTGACGCTGCTG | 4.75
CCGATTAACATCACATTGGGAAATGATGTTAATCGGGTCTTGATTCGCTTGACGCTGCTG | 1.58
CCGATTAACATCAGAAGACCCCCTGATGTTAATCGGGTCTTGATTCGCTTGACGCTGCTG | 3.72
CCGATTAACATCAACAACCCCCCTGATGTTAATCGGGTCTTGATTCGCTTGACGCTGCTG | 5.06
CCGATTAACATCAAGGGGGGACTTGATGTTAATCGGGTCTTGATTCGCTTGACGCTGCTG | 4.99
CCGATTAACATCATTTCCGGAAATGATGTTAATCGGGTCTTGATTCGCTTGACGCTGCTG | 1.02
CCGATTAACATCAAGGGGGGGGATGATGTTAATCGGGTCTTGATTCGCTTGACGCTGCTG | 5.62
CCGATTAACATCAGGGGGGATACTGATGTTAATCGGGTCTTGATTCGCTTGACGCTGCTG | 4.8
CCGATTAACATCAAGGGACTTCCTGATGTTAATCGGGTCTTGATTCGCTTGACGCTGCTG | 5.97
CCGATTAACATCAAAAATGCCCCTGATGTTAATCGGGTCTTGATTCGCTTGACGCTGCTG | 6.13

Sequence | binding signal [z-score]
CCGATTAACATCAAACGTTCCCCTGATGTTAATCGGGTCTTGATTCGCTTGACGCTGCTG | 6.33
CCGATTAACATCATGGGGGGGAATGATGTTAATCGGGTCTTGATTCGCTTGACGCTGCTG | 4.89
CCGATTAACATCACCCCGCCCCCTGATGTTAATCGGGTCTTGATTCGCTTGACGCTGCTG | 3.65
CCGATTAACATCAGACCCCCCCCTGATGTTAATCGGGTCTTGATTCGCTTGACGCTGCTG | 3.56
CCGATTAACATCAGAAAATCACCTGATGTTAATCGGGTCTTGATTCGCTTGACGCTGCTG | 4.87
CCGATTAACATCAAACCCCCCCATGATGTTAATCGGGTCTTGATTCGCTTGACGCTGCTG | 4.41
CCGATTAACATCAGAAATTACCCTGATGTTAATCGGGTCTTGATTCGCTTGACGCTGCTG | 5.41
CCGATTAACATCACATACCTACCTGATGTTAATCGGGTCTTGATTCGCTTGACGCTGCTG | 1.21
CCGATTAACATCAAGGGGGGGATTGATGTTAATCGGGTCTTGATTCGCTTGACGCTGCTG | 6.32
CCGATTAACATCATACCCCCCCATGATGTTAATCGGGTCTTGATTCGCTTGACGCTGCTG | 3.11
CCGATTAACATCAAATTCCCTTATGATGTTAATCGGGTCTTGATTCGCTTGACGCTGCTG | 6.07
CCGATTAACATCAGAGATCCCCCTGATGTTAATCGGGTCTTGATTCGCTTGACGCTGCTG | 6.44
CCGATTAACATCAGGGGGAGTTATGATGTTAATCGGGTCTTGATTCGCTTGACGCTGCTG | 6.11
CCGATTAACATCATGGGAAGGTTTGATGTTAATCGGGTCTTGATTCGCTTGACGCTGCTG | 1.52
CCGATTAACATCAAAATTCCCGTTGATGTTAATCGGGTCTTGATTCGCTTGACGCTGCTG | 6.44
CCGATTAACATCAGAAACCCCCATGATGTTAATCGGGTCTTGATTCGCTTGACGCTGCTG | 6.17
CCGATTAACATCAGGGGCTTACCTGATGTTAATCGGGTCTTGATTCGCTTGACGCTGCTG | 3.61
CCGATTAACATCAGGGGGAACACTGATGTTAATCGGGTCTTGATTCGCTTGACGCTGCTG | 6.37
CCGATTAACATCAGGGGTTTTACTGATGTTAATCGGGTCTTGATTCGCTTGACGCTGCTG | 4.36
